Source: PubChem
This is a sample that favours compounds with a hit; in the whole collection about 21% have one here.
DRD3 agonist: D3 dopamine receptor (human) agonism; D3R DiscoveRx beta-arrestin cells, luminescence, 90 min; max activation, %; 0.58% of 410,000 active; AID 652048; in the data active = max activation above about 30%
Target sequence (P35462 whole entry, looked up): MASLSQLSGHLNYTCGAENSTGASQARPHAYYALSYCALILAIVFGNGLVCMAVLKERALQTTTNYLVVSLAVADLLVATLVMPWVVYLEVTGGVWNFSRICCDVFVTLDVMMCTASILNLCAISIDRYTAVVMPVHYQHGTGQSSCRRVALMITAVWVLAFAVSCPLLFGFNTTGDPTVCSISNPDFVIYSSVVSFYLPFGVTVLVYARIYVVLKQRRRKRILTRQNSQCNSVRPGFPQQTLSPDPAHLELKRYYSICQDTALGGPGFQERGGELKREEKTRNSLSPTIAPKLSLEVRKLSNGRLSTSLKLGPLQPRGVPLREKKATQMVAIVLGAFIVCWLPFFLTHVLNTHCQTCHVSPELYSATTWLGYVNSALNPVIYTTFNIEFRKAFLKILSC
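Cells at 1500/well, incubated overnight, then treated with pinned compounds (dopamine as control) for 90 min at 37 degrees C. DiscoveRx reagent added for 30 - 60 minutes at room temperature; luminescence read.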
D3 antag: blocks the human D3 dopamine receptor; P35462; D3R cells, DiscoveRx beta-arrestin luminescence, antagonist mode; stronger effect = lower value; max response, negative = inhibition, %; 2.5% of 360,000 active; AID 652054; in the data active = max response below about -50%; inconclusive = no clear call, values can overlap the other calls
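Cells expressing the human receptor were seeded at 1500 cells/well, incubated overnight at 37 degrees C in 5% CO2, then exposed to library compounds with dopamine controls for 90 minutes at 37 degrees C before luminescent detection.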
ClpP mod: qHTS Assay for Activators of ClpP; Potency, µM (titrated, usually from 57.5 µM); 1.9% of 340,000 active; purified B. subtilis ClpP, FRET peptide cleavage, 20 min; ATP-dependent Clp protease proteolytic subunit (Bacillus subtilis (strain 168)), P80244; active = well fitted falling curve with a large enough effect; inconclusive = small, poorly fitted or top-dose-only effect; inactive = no such curve, though single readings can be large or run the other way; note: the source files actives as falling curves though it sought activators and does not explain the sign; nearly all actives have a fitted effect of over 65% in size
Target sequence (P80244 whole entry, looked up): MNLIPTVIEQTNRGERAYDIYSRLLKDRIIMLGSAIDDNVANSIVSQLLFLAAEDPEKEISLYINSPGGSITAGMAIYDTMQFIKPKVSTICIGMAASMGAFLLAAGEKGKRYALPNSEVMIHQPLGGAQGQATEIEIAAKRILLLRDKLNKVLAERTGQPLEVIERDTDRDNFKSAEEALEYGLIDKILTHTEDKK
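FRET quenching reversal measured ClpP activation: 10 microg/mL B. subtilis ClpP at pH 8 with the FRET-FV decapeptide, read at 430 nm after 320 nm excitation. The 20-min minus 0-min signal was scaled between DMSO/no-enzyme wells and ADEP (5.8 microM final).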
DT40 TDP1 CPT: growth inhibition of DT40 Tdp1-/-;hTDP1 cells with camptothecin (screen for TDP1 inhibitors). Potency, µM (top dose mostly 46.2 µM), actives largely listed as inhibitors. 12% of 420,000 active. chicken DT40 Tdp1-/-;hTDP1 cells + 20 nM CPT, ATP luminescence, 48 h. AID 686979; note: nearly all actives have a fitted effect of over 55% in size
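Cell growth measured by CellTiter-Glo luminescence after a minimum 48 h, 37 C compound exposure with 20 nM CPT in Tdp1-knockout DT40 cells stably expressing hTDP1, seeded 400/well; qHTS titration format.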
IL1B secr inh: blocks inflammasome-driven IL-1 beta release | THP-1 LPS/ATP IL-1B secretion, AlphaLISA, 16 h; stronger effect = lower value | activity change, % at 57.5 µM | 4.7% of 360,000 active; in the data active = activity change below about -50%; inconclusive = mostly about -30% to -49%
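THP-1 cells pretreated 1 hr with compounds (up to 57.5 uM final), then stimulated with LPS (250 ng/mL final) plus ATP (1.25 mM final); secreted IL-1B measured by AlphaLISA after 16 hr, decreased signal indicating inhibition.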
TDP1 cell noCPT: qHTS for Inhibitors of human tyrosyl-DNA phosphodiesterase 1 (TDP1): qHTS in cells in absence of CPT. DT40 Tdp1-/- hTDP1 cells, no CPT, ATP luminescence, 48 h. Potency, µM (top dose mostly 46.2 µM), hits mostly inhibitors. 15% of 420,000 active. AID 686978, 2013; note: nearly all actives have a fitted effect of over 55% in size
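Compound effects on proliferation are scored in DT40 Tdp1-/-;hTDP1 cells in the absence of CPT. ATP levels (CellTiter-Glo luminescence) are recorded after a ≥48 hr, 37 °C incubation.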
Large screens that a line does not name were inactive. Unless noted, calls come from the whole dose curve; as a rule, active = well fitted inhibition curve with a large enough effect; inconclusive = small, poorly fitted or top-dose-only effect; inactive = flat fitted curve, though single readings scatter.

Cc1ccccc1OCC(=O)Nc1cc(-c2cccc(Br)c2)nn1-c1ccccc1	DT40 TDP1 CPT inconclusive, TDP1 cell noCPT inconclusive (no result: D3 antag, IL1B secr inh)
Cc1cc(S(=O)(=O)N(Cc2ccc(C(C)C)cc2)CC2CCCO2)ccc1-n1cnnn1 (configuration not stated)	DT40 TDP1 CPT inconclusive, IL1B secr inh -79
COc1ccc(C(CNC(=O)C(CCSC)NC(=O)c2ccccc2Cl)N2CCCCC2)cc1 (configuration not stated)	D3 antag -59
CC1(C)CC2CC(C)(CN2C(=O)COC(=O)CNC(=O)c2ccc(Cl)c(Cl)c2)C1 (configuration not stated)	ClpP mod 25µM, TDP1 cell noCPT inconclusive
C[C@H]1CN(S(=O)(=O)C(C)(C)C)[C@H](CCO)/C1=C\c1ccccc1	none
COc1cc(CN2CC(=O)N(c3cccc(Cl)c3C)C2=S)cc(OC)c1OC	DT40 TDP1 CPT 23µM, TDP1 cell noCPT inconclusive
COc1ccccc1CNC(=O)c1ccc2c(c1)N(Cc1cccc(C)c1)C(=O)c1ccccc1S2(=O)=O	DT40 TDP1 CPT inconclusive (no result: D3 antag, IL1B secr inh)
O=C(NCCC1=CCCCC1)c1cc(S(=O)(=O)N2CCCCC2)ccc1Cl	DT40 TDP1 CPT inconclusive, TDP1 cell noCPT inconclusive (no result: ClpP mod)
CC(=O)c1cccc(NC(=O)c2ccc3c(c2)c(C)c(C)n3Cc2ccc(Cl)cc2)c1	DT40 TDP1 CPT 15µM, TDP1 cell noCPT 9.2µM (no result: D3 antag, IL1B secr inh)
CN(C)c1ccc(/C=C/c2ccnc3ccc(F)cc23)cc1	DT40 TDP1 CPT 13µM, TDP1 cell noCPT 14µM (no result: DRD3 agonist, D3 antag, IL1B secr inh)
CCc1cccc(C)c1NC(=O)Cn1c(=O)cc(C(F)(F)F)c2c(C)nn(C)c21	DT40 TDP1 CPT inconclusive, TDP1 cell noCPT inconclusive (no result: D3 antag, IL1B secr inh)
COCCCn1c(=O)/c(=C\c2ccccc2OC(F)F)s/c1=C(/C#N)C(=O)NC(C)C	none
CN(CC(=O)NCc1ccccc1Cl)S(=O)(=O)c1ccc2c(c1)c(=O)n(C)c(=O)n2C	none (no result: D3 antag, IL1B secr inh)
Cc1ccccc1-n1c(C)nnc1SCC(=O)NCC1CCCO1 (configuration not stated)	none
Fc1ccc(Nc2ccc3ccccc3n2)c(F)c1	none
CC(=O)Nc1ccc(NC(=O)Cn2cnc(S(=O)(=O)N3CCOCC3)c2)cc1	none
Cn1c(N)c(C(=O)COC(=O)c2cccc(S(=O)(=O)N3CCCCC3)c2)c(=O)n(C)c1=O	none
O=C(NCC1CC1)C1Cc2c(-c3ccccc3Oc3ccccc3)ccnc2O1 (configuration not stated)	DT40 TDP1 CPT inconclusive
Cc1ccc(-c2noc(C3CCN(C(=O)Nc4ccc(C#N)cc4)CC3)n2)o1	DT40 TDP1 CPT 23µM, TDP1 cell noCPT inconclusive
O=C(N/N=C/c1ccco1)C1CCCC1	none
COc1ccc(NC(=O)Nc2cc(C(=O)NCc3ccc(C)cc3)ccc2N2CCCC2)cc1	none (no result: D3 antag, IL1B secr inh)
CCOC(=O)c1cc2c(=O)n3ccccc3nc2n(CC2CCCO2)c1=NC(=O)c1cccc(C)c1 (configuration not stated)	DT40 TDP1 CPT 5.2µM, TDP1 cell noCPT 5.8µM (no result: D3 antag, IL1B secr inh)
O=C(Nc1ccc2c(c1)N(S(=O)(=O)c1cccs1)CCC2)c1c(F)cccc1Cl	DT40 TDP1 CPT inconclusive, TDP1 cell noCPT inconclusive
O=C(Nc1ccc([N+](=O)[O-])cc1)C(c1ccccc1)c1ccccc1	D3 antag inconclusive, DT40 TDP1 CPT 18µM, TDP1 cell noCPT 18µM
Cc1c(C(=O)NCCc2ccc(Cl)cc2)cccc1-n1cnc2cccnc21	DT40 TDP1 CPT 15µM, TDP1 cell noCPT 13µM (no result: D3 antag, IL1B secr inh)
COc1ccc(NC(=O)c2cc(-c3cc(Cl)ccc3OC)n[nH]2)c(OC)c1	DT40 TDP1 CPT 23µM, IL1B secr inh inconclusive, TDP1 cell noCPT inconclusive
CCN(c1ccccc1)S(=O)(=O)c1cccc(C(=O)N2CCN(S(=O)(=O)c3ccccc3)CC2)c1	ClpP mod 28µM, DT40 TDP1 CPT inconclusive, TDP1 cell noCPT inconclusive
COc1ccc(OC)c(C(Cc2ccnc3ccccc23)Cc2ccnc3ccccc23)c1	DT40 TDP1 CPT 13µM, TDP1 cell noCPT 13µM (no result: DRD3 agonist, D3 antag, IL1B secr inh)
C/C(=N\NC(=O)c1ccc(Cl)cc1)c1ccccn1	D3 antag -106, DT40 TDP1 CPT 0.58µM, IL1B secr inh -92, TDP1 cell noCPT 0.52µM (no result: ClpP mod)
O=C(Nc1ccc(Cl)cc1)Nc1cccnc1	DT40 TDP1 CPT 16µM, TDP1 cell noCPT inconclusive
O=[N+]([O-])c1ccc(OCCCCCN2CCOCC2)cc1	DT40 TDP1 CPT inconclusive, TDP1 cell noCPT inconclusive
Cc1cccc(CSc2nc(N)c(C#N)c(-c3cccs3)c2C#N)c1	ClpP mod inconclusive, DT40 TDP1 CPT inconclusive, IL1B secr inh -54.3, TDP1 cell noCPT inconclusive
C(=C\c1ccccn1)/c1ccncc1	none
COc1ccccc1CCc1nnc(CCC(=O)N(C)Cc2ccncc2C)o1	D3 antag inconclusive, TDP1 cell noCPT inconclusive
O=C1NC[C@H](Cc2ccc(O)cc2)N(CCc2cc(C(F)(F)F)cc(C(F)(F)F)c2)C1=O	none
COc1ccc(CCc2ccnc3ccccc23)cc1	DT40 TDP1 CPT inconclusive, IL1B secr inh -62, TDP1 cell noCPT 21µM (no result: ClpP mod)
CC(C)(C)c1ccc(C(=O)NNC(=O)CCc2ccccc2)cc1	none (no result: ClpP mod)
Cc1cccc(N2CCN(C(=O)CCNS(=O)(=O)c3ccc4c(c3)CCN4C(=O)C3CC3)CC2C)c1 (configuration not stated)	DT40 TDP1 CPT 5.8µM, TDP1 cell noCPT 8.2µM (no result: D3 antag, IL1B secr inh)
CCCS(=O)(=O)NC(=O)C1(C)CCCN(C(=O)c2ccccc2OC)C1 (configuration not stated)	none
CCOC(=O)N1CCN(c2c(F)cc3[nH]c(=S)[nH]c3c2Br)CC1	DT40 TDP1 CPT inconclusive, TDP1 cell noCPT 18µM
O=C(NCC1CCCO1)c1ccc(S(=O)(=O)N2CCC(c3nc4ccc(Cl)cc4[nH]3)CC2)cc1 (configuration not stated)	D3 antag -61.9, DT40 TDP1 CPT 25.9µM, TDP1 cell noCPT 23.1µM
C/C(=N/NC(=O)CNc1ccc(C)cc1)c1ccc(Br)s1	DT40 TDP1 CPT 18µM, TDP1 cell noCPT 18µM
CCc1nnc(NC(=O)CSc2nc(C)c3c(c2C#N)CCCC3)s1	DT40 TDP1 CPT 18µM, TDP1 cell noCPT 18µM
CN1/C(=C\C=C(C#N)C#N)C(C)(C)c2ccccc21	none
Cn1cncc1C#Cc1c(-c2ccc(S(C)(=O)=O)cc2)sc2ccccc12	DT40 TDP1 CPT 13µM, TDP1 cell noCPT 12µM
COc1ccc2nc3n(c(=O)c2c1)-c1ncccc1C(=O)NC3C (configuration not stated)	TDP1 cell noCPT inconclusive
COc1ncc2nc(-c3cc(F)cc(F)c3)c(=O)n(C[C@H]3CCCO3)c2n1	none (no result: DRD3 agonist, D3 antag, ClpP mod, IL1B secr inh)
O=C(NC(CC(=O)N1CCN(c2ccc([N+](=O)[O-])cc2)CC1)c1ccccc1)c1ccccc1Cl (configuration not stated)	DT40 TDP1 CPT inconclusive, TDP1 cell noCPT 16µM
